# Measured values reported in the supplement of paper PMC11732987, “Enantioselective OTUD7B fragment discovery through chemoproteomics screening and high-throughput optimisation” (Communications Chemistry, 2025).
# A number with no mark means an inactive call.
# Target: T1, USP22 (UniProt Q9UPT9)
# T1 sequence (whole entry): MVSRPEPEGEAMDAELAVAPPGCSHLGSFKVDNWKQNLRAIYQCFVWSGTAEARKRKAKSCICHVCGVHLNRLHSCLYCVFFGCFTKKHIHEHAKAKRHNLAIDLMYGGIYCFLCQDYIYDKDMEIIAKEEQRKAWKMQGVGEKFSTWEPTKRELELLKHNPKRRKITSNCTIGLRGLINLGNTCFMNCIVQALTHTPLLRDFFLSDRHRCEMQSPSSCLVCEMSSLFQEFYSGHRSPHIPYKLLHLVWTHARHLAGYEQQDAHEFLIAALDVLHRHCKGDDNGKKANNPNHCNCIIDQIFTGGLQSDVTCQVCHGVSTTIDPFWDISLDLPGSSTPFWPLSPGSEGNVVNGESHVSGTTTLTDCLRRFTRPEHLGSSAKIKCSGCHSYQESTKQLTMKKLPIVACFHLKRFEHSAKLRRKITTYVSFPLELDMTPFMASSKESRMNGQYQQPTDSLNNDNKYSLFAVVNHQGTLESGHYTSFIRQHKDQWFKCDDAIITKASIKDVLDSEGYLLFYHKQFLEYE
# Assay: log2 ratio of Biotin-Ahx-Ub-VS probe labelling (fragment/DMSO); higher = less target engagement (more negative = stronger competition), active = hit call of the paper (q ≤ 0.05, log2 ratio ≤ -1)
# Conditions: compound concentration: 200 uM; treatment time: 3 h
# Method: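 Competitive ABPP in HEK293T cell lysate. Lysates were treated with each chloroacetamide fragment at 200 µM for 3 h, then with Biotin-Ahx-Ub-VS (0.5 µM, 1 h), NeutrAvidin-enriched and analysed by diaPASEF LC-MS/MS. Protein LFQ was median-normalised; average log2 ratio is fragment/DMSO from an unpaired t-test (n=3 treated, n=44 DMSO). Hits: q ≤ 0.05, log2 ratio ≤ -1, unique peptides ≥ 2.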
row,SMILES,log2 ratio of Biotin-Ahx-Ub-VS probe labelling
1,Cl.O=C(CCl)NCCN1CCc2ccccc21,-1.07 (active)
2,Cc1ccccc1CN(C)C(=O)CCl,-0.0794
3,CNC(=O)Cn1cc(NC(=O)CCl)cn1,-0.0499
4,Cc1cccc(C(CNC(=O)CCl)N2CCOCC2)c1.Cl (stereo not given),-0.00636
5,O=C(CCl)N1CC=C(c2c[nH]c3ccccc23)CC1,-0.57
6,O=C(CCl)NCc1cccc(F)c1,-0.171
7,Cc1c(C#N)c(NC(=O)CCl)n(Cc2ccco2)c1C,-0.178
8,O=C(CCl)Nc1cccc(C(=O)N2CCSCC2)c1,-0.0474
9,COCC1C=CCCN1C(=O)CCl (stereo not given),-0.0428
10,Cl.O=C(CCl)N1CC(c2ccc(Br)cn2)C1,-0.346
11,COc1cc(Cl)c(C)cc1NC(=O)CCl,-0.0389
12,Cc1ccc(CC(NC(=O)CCl)c2ccccn2)cc1.Cl (stereo not given),-0.153
13,O=C(O)C1Cc2ccccc2CN1C(=O)CCl (stereo not given),0.112
14,CC(NC(=O)CCl)c1noc(Cc2ccccc2)n1 (stereo not given),-0.322
15,Cc1cccc(C)c1NC(=O)CCl,0.0867
16,O=C(CCl)N1CCN(C(=O)N2CCCCC2)CC1,-0.465
17,O=C(CCl)N1CCC(c2noc3cc(F)ccc23)CC1,-0.492
18,O=C(CCl)N1CCC(OCc2ccccc2F)CC1,-0.181
19,O=C(CCl)N1CCOC(c2cccc(F)c2)C1 (stereo not given),-0.24
20,CS(=O)(=O)c1ccc(CNC(=O)CCl)cc1,-0.163

row,SMILES,log2 ratio of Biotin-Ahx-Ub-VS probe labelling
1,CCC1c2ccsc2CCN1C(=O)CCl (stereo not given),0.0245
2,C[C@@H](NC(=O)CCl)c1cccc(C#N)c1,0.031
3,CN(CCc1ncc(Br)cn1)C(=O)CCl.Cl,-0.0976
4,Cl.Cn1cnc2cc(CNC(=O)CCl)ccc21,0.00285
5,CN1c2ccccc2C(NC(=O)CCl)CS1(=O)=O (stereo not given),-0.303
6,Cl.Cn1ncc2c1CC(NC(=O)CCl)CC2 (stereo not given),0.0984
7,O=C(CCl)N1CCC(c2ccn[nH]2)C1 (stereo not given),-0.234
8,CNC(=O)C1CCN(C(=O)CCl)CC1,0.206
9,Cc1cc(CC(C)NC(=O)CCl)n[nH]1 (stereo not given),0.128
10,Cc1ncsc1CCNC(=O)CCl,0.314
11,O=C(CCl)N1CCCN(C(=O)c2ccc(Cl)cc2)CC1,-0.095
12,Cc1ccc(CN(C)C(=O)CCl)o1,-0.454
13,N#Cc1cnn(-c2ccccc2)c1NC(=O)CCl,0.00637
14,C[C@H]1CN(C(=O)CCl)CCN1C(=O)c1cnn(C)c1.Cl,-0.177
15,Cc1n[nH]c2c1CN(C(=O)CCl)CC2,-0.846
16,O=C(CCl)N1CCc2nc[nH]c2C1c1ccc(Cl)cc1 (stereo not given),0.00421
17,O=C(CCl)Nc1ccc(N2CCCC2=O)cc1,0.36
18,Cl.O=C(CCl)N1CCc2ncncc2C1,-0.0201
19,CN(C)C(=O)c1ccc(NC(=O)CCl)cc1,-0.0455
20,Cl.O=C(CCl)N1CCC(Cc2nccs2)C1 (stereo not given),0.0323
